Measured values taken from PubChem BioAssay (NCATS).
“And” between values parts separate entries of the source, which are not always exact repeats. Identical values can stand only once. Inconclusive results are not listed. Entries that show only a call come without a potency. The source made the active and inactive calls. The call rests on the fitted dose curve; in most records, active means well fitted inhibition curve with a large enough effect; inconclusive means small, poorly fitted or top-dose-only effect; inactive means flat fitted curve, though single readings scatter.

Tests used:
Experiment in all cases: qHTS profiling for inhibitors of Plasmodium falciparum proliferation (AID 504749); further: nearly all actives have a fitted effect of over 60% in size
Conditions in all cases: P. falciparum in erythrocytes, SYBR Green DNA, 72 h; series mostly up to 28.7 µM
CP329 = test system: CP329
Summary of the method: (§1)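 Quantitative HTS: compounds pinned into medium, infected erythrocytes added (0.3% parasitemia, 2.5% hematocrit), 72 h culture at 37 C under 5% CO2. Saponin/Triton lysis with SYBR Green I, overnight RT, then fluorescence read.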

DFO2036 = test system: DFO2036
Summary of the method: as §1

DIV14 = test system: DIV14
Summary of the method: as §1

DIV17 = test system: DIV17
Summary of the method: as §1

Dd2 = test system: Dd2
Summary of the method: as §1

FAB9 = test system: FAB9
Summary of the method: as §1

GB4 = test system: GB4
Summary of the method: as §1

DIV30 = test system: DIV30
Summary of the method: as §1

ECU = test system: ECU
Summary of the method: as §1

CP335 = test system: CP335
Summary of the method: as §1
Potency means the concentration at half of the fitted maximal effect.

| SMILES | Potency (CP329) | Potency (DFO2036) | Potency (DIV14) | Potency (DIV17) | Potency (Dd2) | Potency (FAB9) | Potency (GB4) | Potency (DIV30) | Potency (ECU) | Potency (CP335) |
| --- | --- | --- | --- | --- | --- | --- | --- | --- | --- | --- |
| CN1[C@@H]2CC[C@H]1CC(OC(c1ccccc1)c1ccccc1)C2 (some centres undefined) | inactive | 12.6 µM (active) | 2.39 µM (active) and 1.9 µM (active) | 5.36 µM (active) and 4.26 µM (active) | 6.31 µM (active) | inactive | 8.49 µM (active) |  |  |  |
| NC(=O)C(c1ccccc1)(c1ccccc1)[C@@H]1CCN(CCc2ccc3c(c2)CCO3)C1 |  |  | 7.57 µM (active) | 10.7 µM (active) | 5.01 µM (active) | inactive |  |  |  |  |
| O=C(O)Cc1ccc(-c2ccccc2)cc1 | inactive | inactive | inactive | inactive | inactive | inactive | inactive | inactive | inactive |  |
| COc1ccc(-c2cc(=S)ss2)cc1 | inactive | inactive | inactive | inactive | inactive | inactive | inactive |  | 12.6 µM (active) | inactive |
| COc1cc(/C=C/C(=O)N2CCN(CC(=O)N3CCCC3)CC2)cc(OC)c1OC | inactive | inactive |  |  | inactive | inactive | inactive |  |  | inactive |
| Cc1nc2ccccc2n1Cc1ccc(Cl)cc1 |  |  | inactive | inactive | inactive | inactive |  | inactive |  |  |
| C[S+](CC[C@H](N)C(=O)O)C[C@H]1O[C@@H](n2cnc3c(N)ncnc32)[C@H](O)[C@@H]1O (some centres undefined) | inactive |  | inactive | inactive | inactive | inactive | inactive | inactive |  | inactive |
| CCCOC(=O)c1ccc(O)cc1 | inactive | inactive | inactive | inactive | inactive | inactive | inactive | inactive | inactive | inactive |
| CC(=O)[C@]1(O)Cc2c(O)c3c(c(O)c2[C@@H](O[C@H]2C[C@H](N)[C@H](O)[C@H](C)O2)C1)C(=O)c1c(O)cccc1C3=O |  | 7.94 µM (active) | 4.26 µM (active) | 4.78 µM (active) | 3.16 µM (active) |  | 4.78 µM (active) |  |  | 5.36 µM (active) |
| O=C(CCN1CCN(CCO)CC1)N1c2ccccc2Sc2ccc(C(F)(F)F)cc21 | inactive |  | 9.53 µM (active) | 9.53 µM (active) | 11.2 µM (active) | inactive |  |  |  |  |
| O=c1[nH]c2ccccc2n1CCCN1CCN(C(c2ccccc2)c2ccccc2)CC1 |  |  | 13.5 µM (active) | 13.5 µM (active) | 11.2 µM (active) | inactive | 13.5 µM (active) |  |  |  |
| CCCSc1ccc2nc(NC(=O)OC)[nH]c2c1 | inactive | inactive | inactive | inactive | inactive | inactive | inactive |  | inactive | inactive |
| O=C1CN(/N=C/c2ccc(-c3ccc([N+](=O)[O-])cc3)o2)C(=O)N1 | inactive | inactive |  |  | inactive | inactive |  | inactive | inactive | inactive |
| O=C(O)c1ccccc1Nc1cccc(C(F)(F)F)c1 | inactive | inactive |  | inactive | inactive | inactive | inactive | inactive | inactive | inactive |
| O=C(O)c1cc(O)c(O)c(O)c1 | inactive | inactive |  |  |  |  |  | inactive | inactive |  |
| COc1cc(CNC(=O)CCCC/C=C/C(C)C)ccc1O | inactive | inactive | inactive | inactive | inactive | inactive | inactive |  | inactive | inactive |
| CCCC(=O)OC[C@@H](OC(=O)CCC)[C@@H](OC(=O)CCC)[C@H](Cn1c2nc(=O)[nH]c(=O)c-2nc2cc(C)c(C)cc21)OC(=O)CCC | inactive |  | inactive |  | 11.2 µM (active) |  |  | inactive |  |  |
| O=C(Nc1ccc(C(=O)O)c(O)c1)c1ccccc1 | inactive | inactive | inactive |  | inactive | inactive | inactive | inactive | inactive | inactive |
| c1ccc2sc(SSc3nc4ccccc4s3)nc2c1 | inactive | inactive | inactive | inactive | inactive | inactive | inactive | inactive | inactive | inactive |
| Cc1cc(O)c2ccccc2c1O | inactive | inactive |  |  |  | inactive |  | inactive | inactive |  |
| Cc1[nH]cnc1CN1CCc2c(c3ccccc3n2C)C1=O | inactive | inactive |  | inactive | inactive | inactive | inactive | inactive | inactive | inactive |
| CC(N)C(=O)OC(C)(C)Cc1ccc(Cl)cc1 (centres undefined) |  |  | 9.53 µM (active) | 8.49 µM (active) | 7.94 µM (active) | inactive | 5.36 µM (active) |  |  |  |
| CCCCCCCCCCCCCCCC(=O)OC(C)C | inactive | inactive | inactive | inactive | inactive |  | inactive | inactive | inactive | inactive |
| CCCCC[C@H](O)/C=C/[C@@H]1[C@@H](C/C=C\CCCC(=O)O)[C@@H](O)C[C@H]1O | inactive | inactive | inactive | inactive | inactive | inactive | inactive | inactive | inactive |  |
| c1ccc2sc(SN3CCOCC3)nc2c1 | inactive | inactive |  |  |  | inactive | inactive | inactive |  | inactive |
| CN1[C@@H](CC(=O)c2ccccc2)CCC[C@H]1C[C@H](O)c1ccccc1 |  |  | 13.5 µM (active) | 10.7 µM (active) | 10 µM (active) | inactive | 10.7 µM (active) |  |  | inactive |
